Reference: PubChem BioAssay (NCATS)
Results filed as inconclusive are left out. Activity calls are given as the source filed them. Calls follow the shape of the dose curve; as a rule, active = well fitted curve in the direction sought with a large enough effect; inconclusive = small, poorly fitted or top-dose-only effect, or another doubt; inactive = no such curve, though single readings can be large; an effect the other way counts as inactive or inconclusive.

How the values were obtained:
[1] = qHTS assay for measurement of the activity of small molecule inhibitors on Zika virus induced Caspase-3 activity in human iPSC derived neural progenitor cells (hNPCs) (AID 1224857); also: nearly all actives have a fitted effect of over 65% in size; also: potency is read from the fitted curve at half-maximal effect
Method in brief: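 Values are percent inhibition of virus-induced caspase-3/7 signal, scaled between uninfected cells and ZIKV-infected cells. Infection used 2 FFU/cell for 6 h after 1 h compound exposure.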

[2] = qHTS assay for measurement of the activity of small molecule inhibitors on Zika virus induced Caspase-3 activity in human astrocytoma cells (AID 1224859)
Method in brief: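 Compound added 1 h pre-infection; ZIKV 2 FFU/cell on SNB-19 cells, 6 h, 37 C/5% CO2. Caspase-Glo 3/7 luminescence; values as % inhibition of ZIKV-induced caspase activity.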

[3] = NS1 protein of Zika virus - qHTS assay to identify small molecule inhibitors in human HEK 293 cells (AID 1347053); also: series mostly up to about 46 µM; nearly all actives have a fitted effect of over 55% in size
Method in brief: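 Inhibition of NS1 expression was scored in HEK 293 cells given compound 1 h ahead of MR766 virus (MOI = 0.5). Following 24 h at 37 C, two anti-NS1 antibodies generated a TR-FRET signal, scaled between uninfected and infected controls.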

[4] = qHTS of pediatric cancer cell lines to identify multiple opportunities for drug repurposing: Primary screen for TC32 cells (AID 1347089); also: nearly all actives have a fitted effect of over 60% in size; also: potency is read from the fitted curve at half-maximal effect
Method in brief: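 TC32 cells, 500-1,000/well in growth medium, compound-treated 48 h at 37 °C; viability from CellTiter-Glo luminescence. Primary screen: MIPE 11-point (0.78 nM–46 µM final), NPC 8-point (0.59 nM–46 µM final); confirmatory at 11-point dilutions.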

[5] = qHTS of pediatric cancer cell lines to identify multiple opportunities for drug repurposing: Primary screen for DAOY cells (AID 1347090); also: nearly all actives have a fitted effect of over 55% in size; also: potency is read from the fitted curve at half-maximal effect
Method in brief: (§1)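 Eight- or eleven-point concentration series, 48 h treatment at 37 degrees C in growth media; readout CellTiter-Glo luminescence. Potency and efficacy were taken from the concentration-response curves.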

[6] = qHTS of pediatric cancer cell lines to identify multiple opportunities for drug repurposing: Primary screen for A673 cells (AID 1347092); also: nearly all actives have a fitted effect of over 45% in size; also: potency is read from the fitted curve at half-maximal effect
Method in brief: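 A673 cells (500-1,000 cells/well) were treated 48 hours at 37 degrees C with compounds at 11-point (0.78 nM to 46 µM) or 8-point (0.59 nM to 46 µM) dilutions. Viability read by CellTiter-Glo luminescence; concentration-response curves fitted.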

[7] = qHTS of pediatric cancer cell lines to identify multiple opportunities for drug repurposing: Primary screen for SK-N-MC cells (AID 1347093); also: potency is read from the fitted curve at half-maximal effect
Method in brief: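 Metabolically active cells were quantified by ATP-dependent luminescence (CellTiter-Glo, 15 min at room temperature) following 48 h treatment. Cells had been plated at 500-1,000 per well and settled for 5 h beforehand.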

[8] = qHTS of pediatric cancer cell lines to identify multiple opportunities for drug repurposing: Primary screen for BT-37 cells (AID 1347094); also: potency is read from the fitted curve at half-maximal effect
Method in brief: (§2)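 Plated cells (500-1,000 per well, growth media) were allowed to settle for 5 hours, treated with compound dilutions for 48 hours, then lysed with CellTiter-Glo for 15 min at room temperature before luminescence reading.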

[9] = qHTS of pediatric cancer cell lines to identify multiple opportunities for drug repurposing: Primary screen for U-2 OS cells (AID 1347096); also: nearly all actives have a fitted effect of over 50% in size
Method in brief: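 Cells (500-1,000/well) in growth media were settled 5 h at 37 degrees C, then given compounds for 48 h. Viability was read as CellTiter-Glo luminescence. Primary runs used MIPE at 11 points (0.78 nM-46 µM) and NPC at 8 points (0.59 nM-46 µM); follow-ups used 11 points.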

[10] = qHTS of pediatric cancer cell lines to identify multiple opportunities for drug repurposing: Primary screen for Saos-2 cells (AID 1347097); also: nearly all actives have a fitted effect of over 40% in size; also: potency is read from the fitted curve at half-maximal effect
Method in brief: as §2

[11] = qHTS of pediatric cancer cell lines to identify multiple opportunities for drug repurposing: Primary screen for SJ-GBM2 cells (AID 1347091); also: potency is read from the fitted curve at half-maximal effect
Method in brief: as §1

[12] = qHTS of pediatric cancer cell lines to identify multiple opportunities for drug repurposing: Primary screen for NB-EBc1 cells (AID 1347095); also: potency is read from the fitted curve at half-maximal effect
Method in brief: as §2

Measured: Potency

COc1cc2c(cc1OC)CN(C(=O)[C@H](C)N[C@@H](CCc1ccccc1)C(=O)O)[C@H](C(=O)O)C2
inactive: [1] | [2] | [3] | [4] | [5] | [6] | [7] | [8] | [9] | [10]

C=CCNc1nc(NCC=C)nc(N2CCN(C(c3ccc(F)cc3)c3ccc(F)cc3)CC2)n1
inactive: [1] | [2] | [3] | [4] | [11] | [12] | [9]

CCCCCOc1ccccc1/C(=C\SC)n1ccnc1
active: [6] 26.6 µM
inactive: [1] | [2] | [3] | [5] | [11]

CCN(CC)C(=O)C1CN2CCc3cc(OC)c(OC)cc3C2CC1OC(C)=O (centres undefined)
inactive: [1] | [2] | [3] | [5] | [11] | [6] | [7] | [8] | [12] | [9]

Cc1cc(O)c(C)c(C)c1O
inactive: [1] | [2] | [3] | [4] | [5] | [11] | [12] | [9] | [10]

CC(CC1c2ccccc2CCc2ccccc21)CN(C)C (centres undefined)
inactive: [1] | [2] | [3] | [4] | [5] | [6] | [12] | [9]

CN1CCCN=C1/C=C/c1cccs1
inactive: [1] | [2] | [3] | [5] | [11] | [6] | [8] | [12] | [9]

Cc1cccc(OCC(O)CNC(C)(C)C)c1C (centres undefined)
inactive: [1] | [2] | [3] | [5] | [11] | [6] | [8] | [9] | [10]

CC(=O)O[C@@H]1CC2C3CCc4cc(OC(=O)c5ccccc5)ccc4C3CCC2(C)[C@H]1OC(C)=O (some centres undefined)
inactive: [1] | [2] | [3] | [5] | [11] | [6] | [7] | [8] | [12] | [9]

CC(C)(C)c1ccc(O)c(O)c1
inactive: [2] | [3]
active: [1] 35.5 µM | [5] 24.3 µM | [11] 30.6 µM | [6] 15.4 µM | [7] 6.86 µM | [10] 48.6 µM

CCC1=C[C@@H]2CN(C1)Cc1c([nH]c3ccccc13)[C@@](C(=O)OC)(c1cc3c(cc1OC)N(C)[C@H]1[C@@](O)(C(=O)OC)[C@H](OC(C)=O)[C@]4(CC)C=CCN5CC[C@]31[C@@H]54)C2
inactive: [1] | [2]
active: [4] 0.0264 µM | [5] 0.0531 µM | [11] 0.0084 µM | [6] 0.0106 µM | [7] 0.0168 µM | [8] 0.0276 µM | [12] 0.0335 µM

O=C(OCC(O)CO)c1ccccc1Nc1ccnc2c(C(F)(F)F)cccc12 (centres undefined)
inactive: [1] | [2] | [5] | [11] | [6] | [8] | [12]

Nc1nc(=O)n([C@@H]2O[C@H](CO)[C@@H](O)[C@@H]2F)cc1I
inactive: [1] | [2] | [3] | [5] | [11] | [7] | [9] | [10]

CCCOc1ccc2c(c1)CC[C@@H]1[C@@H]2CC[C@]2(C)C(OC)CC[C@@H]12 (some centres undefined)
inactive: [1] | [2] | [5] | [11] | [7] | [8] | [12] | [9] | [10]

Nc1c(I)cc(I)c(C(=O)N(CCC(=O)O)c2ccccc2)c1I
inactive: [1] | [2] | [4] | [5] | [11] | [6] | [7] | [12] | [9] | [10]

C[C@@H]1CCC[C@H](C)N1CCCC(O)(c1ccccc1)c1ccccn1 (some centres undefined)
inactive: [1] | [2] | [4] | [5] | [11] | [6] | [7] | [8] | [12] | [9]

CCCc1ccc(OCC(=O)N2CCN(C(=O)COc3ccc(CCC)cc3OC)CC2)c(OC)c1
inactive: [1] | [2] | [3] | [5] | [6] | [7] | [8] | [9] | [10]

Nc1cc(C(F)(F)F)ccc1S
active: [1] 14.1 µM | [6] 21.1 µM
inactive: [2] | [3] | [11] | [8]
